The values below come from ChEMBL document CHEMBL4513216, “Probing the Open Global Health Chemical Diversity Library for Multistage-Active Starting Points for Next-Generation Antimalarials” (ACS Infect Dis, 2020).

In all, about 69,000 compounds went through this assay and about 8,600 (12%) showed an effect of 50% or more. This is one part of a sample in which strong results are shown more often than they occur.

The assay deals with Plasmodium berghei. In words: Screen against P. berghei liver stage (PbLuc), transformed with Luciferase, at 10uM. In kind it is functional, HepG2. To be noted: tested at 10 uM.
Turning to `Cc1cn(CC(=O)N(C)Cc2cccc3ncccc23)c(=O)[nH]c1=O`, the INHIBITION stood at -12.8%.
As to `CN(CC(=O)N1CCCCC1c1nc(C(C)(C)C)cs1)C1CC1` (stereo unspecified), the INHIBITION is reported as -19.9%.
Regarding `O=C(O)CSc1nccc(-c2ccc3c(c2)OCO3)n1`, the INHIBITION is reported as 8.51%.
As to `N#CCCn1nc(C(F)(F)F)c2c1CCCC2`, the INHIBITION came out at 42.6%.
In the case of `CC(C)CCn1cc(C(C(=O)O)N2CCSCC2)cn1` (stereo unspecified), the INHIBITION is on record as 17.6%.
As to `CN(C)c1cc(C(=O)N2CCCCC2CNS(C)(=O)=O)ccn1` (stereo unspecified), the INHIBITION amounted to -8.11%.
As for `c1nc2c(c(C3CCOC3)n1)CCN(Cc1ccoc1)CC2` (stereo unspecified), the figure is 12.1%.
`O=C(N1CCCCC1)N1CCCC1c1nnc2n1CCNC2` (stereo unspecified): the INHIBITION stood at 36.6%.
`CN1CC2(CCN(C(=O)c3cn4cccnc4n3)CC2)CC1=O`: the INHIBITION is -28.9%.
As for `CC(=O)N1Cc2ccccc2C[C@H]1C(=O)N(C)Cc1ccccn1`, the figure is 40.7%; as for `c1ccc(CNc2ncc(CN3CCCN4CCC[C@H]4C3)cn2)cc1`, 30.3%.
With `CCCS(=O)(=O)N1CCC(NCc2c(C)nn(C)c2OC)CC1` the figure was -10.9%; with `Cc1noc(C)c1CN1CCO[C@H]2CN(Cc3cncn3C)C[C@H]21`, 18.5%.
As for `COCCCC1(CO)CCCN(CCOC)C1` (stereo unspecified), the INHIBITION was -6.88%.
Take `Cc1nn(C)c2cnn(CCCNS(=O)(=O)Cc3ccccc3)c12`: the INHIBITION is recorded as 41.6%.
For the compound `COCCN1C[C@@H]2CC[C@H]1CN(C(=O)c1ccc(Cl)cc1)C2`, the INHIBITION came out at 66.1%.
Turning to `CN(C)CCNC(=O)CCC1CCN(C(=O)c2ccc(Cl)cc2O)CC1`, the INHIBITION was 50.4%.
In the case of `CCS(=O)(=O)NCC1Cn2nnc(-c3cccc(C)c3)c2CO1` (stereo unspecified), the INHIBITION stood at 50.3%.
On to `Cc1cc(CN2CC[C@H]3C(=O)N(c4cccnc4)CCO[C@H]3C2)no1`, for which the INHIBITION was determined as 53.2%.
Take `CCNc1nc2c(s1)C(=O)CN(C(=O)NCc1ccccc1)C2`: the INHIBITION was 66.4%.
As for `CCc1nsc(N2CCCN(CC(=O)N(C)C3CC3)CC2)n1`, the figure is 39.3%; as for `Cc1ccc(C(=O)NC2CCN(Cc3nc(C(C)C)no3)CC2)s1`, 13.8%; as for `CC(=O)N1CCC(C)(c2cc[nH]n2)CC1`, 35%.
For `Cn1c(CN2CCCC2)nnc1C1CCCN(C(=O)C2CCOCC2)C1` (stereo unspecified), the INHIBITION came to 70.1%.
With `CC(=O)N1CCCC(c2ccnc(Nc3cnccn3)n2)C1` (stereo unspecified), the INHIBITION was found to be 42.6%.
With `Cc1cc(-c2ccccc2C(=O)O)nc(C2CCCN(C(C)C)C2)n1` (stereo unspecified) the figure was 13%; with `CCN(c1ccc(C(=O)NCCN2CCOCC2)cc1)S(=O)(=O)CC`, 34.2%.
As for `Cc1cccc(-c2noc(CN3CCC(N4CCNC4=O)CC3)n2)c1`, the figure is 41.1%; as for `COC(=O)NCC(=O)N1CCC(c2cc3ccccc3[nH]2)CC1`, 62.9%; as for `CCn1cnnc1C1CCN(C(=O)c2ccc(Cl)cc2OC)CC1`, 25.1%.
As to `O=C1N(CCc2ccccc2)CCCC12CCN(C(CO)CO)C2` (stereo unspecified), the INHIBITION was -33.9%.
With `c1ccc(COC2CCN(Cc3cc4n(n3)CCCNC4)CC2)nc1`, the INHIBITION was determined as 37.9%.
On to `CCn1cc(CN2CCC(CCC(=O)Nc3ccccc3Cl)CC2)cn1`, for which the INHIBITION came out at 49.5%.
As for `CC(C#N)CSc1ccccc1NCC(=O)NC(=O)NC(C)(C)C` (stereo unspecified), the figure is 61.3%; as for `Cc1nn(C)c2c(N3CCN(C(=O)C4CCCCC4)CC3)ncnc12`, 44.1%.
As for `CCC(CC)c1nnc(NC(=O)NC(C)Cn2cccn2)s1` (stereo unspecified), the figure is 27.4%.
With `CNc1nc(CNC(=O)Nc2cccc(Cl)c2Cl)cs1` the figure was -15.467%; with `Cc1ocnc1C(=O)N(C)[C@@H]1CC[C@@H](n2ccnc2C)[C@@H]1O`, 45.9%; with `COCCOc1nc(-c2ccccc2Cl)no1`, 14.9%.
Consider `CCn1c(CC2CCN(C(=O)C3CCOC3)CC2)nn(C)c1=O` (stereo unspecified), for which the INHIBITION is 56.1%.
As for `Clc1ccccc1CN1CCc2nc(C3CCNCC3)ncc2C1`, the figure is 23.2%; as for `COc1ccccc1/C=C/CNCC1CCc2nncn2C1` (stereo unspecified), 38%; as for `CCN(Cc1ccc(N(C)C)cc1)S(=O)(=O)c1cc(Br)ccc1OC`, 7.65%.
In the case of `COc1ccc2c(ccn2CCN)c1`, the INHIBITION is given as 34.7%.
As for `Cc1cc(C)n(CC2CN(CC(=O)NC3CCCCC3)CCO2)n1` (stereo unspecified), the figure is 8.64%; as for `O=S(=O)(N1CCOCC1)N1CCOC(CCc2ccccc2)C1` (stereo unspecified), -23.4%; as for `Cc1ccc2cc(C(=O)N3CCN(C(=O)N(C)C)CC3)ccc2n1`, 70.3%.
As for `c1ccc(-c2nnc3sc(CCN4CCCCCC4)nn23)cc1`, the figure is 30.8%.
For the compound `CC(=O)N1CCC(c2cncc(N3CCCC(O)C3)n2)CC1` (stereo unspecified), the INHIBITION stood at -6.73%.
Turning to `Cc1cccc(N2CC[C@@H]3[C@@H](CO[C@H]3CNC(=O)c3ccco3)C2)n1`, the INHIBITION came to -44.2%.
As for `CC(=O)N1CCC(n2ccc(-c3cnc(N4CCOCC4)nc3)n2)CC1`, the figure is 17.4%; as for `O=C(Cc1ccccn1)NCC1OCCc2cn(CC3CC3)nc21` (stereo unspecified), 3.25%; as for `O=C(CN1CCCC(Cn2cncn2)C1)Nc1cccnc1` (stereo unspecified), -43.9%.
On to `O=C(CN1CCOCC1CC(=O)c1ccco1)NCc1ccccn1` (stereo unspecified), for which the INHIBITION was 54.3%.
With `Cn1cc(C(C)(O)CNc2ccc(Cl)c(C#N)n2)cn1` (stereo unspecified) the figure was -10.7%; with `Cc1ncsc1CN1C[C@H](C(=O)N2CCCO2)[C@@H]2CCO[C@@H]2C1`, 25.1%.
